SMILES strings stand for the structures. The source made the active and inactive calls.

A short description of experiment [1]: binders of probe aFSTL3 on microarray, primary screen, stem cell growth factor project, biochemical, small-molecule microarray, fluorescence 635/667 (AID 1064).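 Also: measures binding of the biotinylated anti-FSTL3 antibody to printed compounds.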 The settings on record: higher = more signal.
Experiment [2] can be described thus: binders from COS7 lysate, DM2A8 probe, primary screen, torsin A project, cell lysate, small-molecule microarray, fluorescence 635/667 (AID 1065). The settings on record: higher = more signal, COS7 lysate expressing mutant human TOR1A.
Experiment [3] can be described thus: binders of probe aFGF2 on microarray, primary screen, stem cell growth factor project, biochemical, small-molecule microarray, fluorescence 635/667 (AID 1067).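 Also: measures binding of biotinylated aFGF2 protein to printed compounds on slides; z-score merges feature fluorescence and signal-to-noise across triplicate slides.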 The settings on record: higher = more signal.
Experiment [4] is described as follows: binders of probe aFGF10 on microarray, primary screen, stem cell growth factor project, biochemical, small-molecule microarray, fluorescence 635/667 (AID 1071).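 Also: score merges 667 nm spot intensity and signal to noise from triplicate slides.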 The settings on record: higher = more signal.
For experiment [5], the target named is Neurogenic locus notch homolog protein 2 (Homo sapiens) (UniProt Q04721). The experiment in a line: Notch2 binders on small-molecule microarrays, primary screen, biochemical, small-molecule microarray, 635 nm fluorescence, stem cell growth factors (AID 1073). The following applies: Notch2 binding, higher = more signal.
Sequence of Neurogenic locus notch homolog protein 2 (Homo sapiens) (Q04721 whole entry, looked up, canonical isoform): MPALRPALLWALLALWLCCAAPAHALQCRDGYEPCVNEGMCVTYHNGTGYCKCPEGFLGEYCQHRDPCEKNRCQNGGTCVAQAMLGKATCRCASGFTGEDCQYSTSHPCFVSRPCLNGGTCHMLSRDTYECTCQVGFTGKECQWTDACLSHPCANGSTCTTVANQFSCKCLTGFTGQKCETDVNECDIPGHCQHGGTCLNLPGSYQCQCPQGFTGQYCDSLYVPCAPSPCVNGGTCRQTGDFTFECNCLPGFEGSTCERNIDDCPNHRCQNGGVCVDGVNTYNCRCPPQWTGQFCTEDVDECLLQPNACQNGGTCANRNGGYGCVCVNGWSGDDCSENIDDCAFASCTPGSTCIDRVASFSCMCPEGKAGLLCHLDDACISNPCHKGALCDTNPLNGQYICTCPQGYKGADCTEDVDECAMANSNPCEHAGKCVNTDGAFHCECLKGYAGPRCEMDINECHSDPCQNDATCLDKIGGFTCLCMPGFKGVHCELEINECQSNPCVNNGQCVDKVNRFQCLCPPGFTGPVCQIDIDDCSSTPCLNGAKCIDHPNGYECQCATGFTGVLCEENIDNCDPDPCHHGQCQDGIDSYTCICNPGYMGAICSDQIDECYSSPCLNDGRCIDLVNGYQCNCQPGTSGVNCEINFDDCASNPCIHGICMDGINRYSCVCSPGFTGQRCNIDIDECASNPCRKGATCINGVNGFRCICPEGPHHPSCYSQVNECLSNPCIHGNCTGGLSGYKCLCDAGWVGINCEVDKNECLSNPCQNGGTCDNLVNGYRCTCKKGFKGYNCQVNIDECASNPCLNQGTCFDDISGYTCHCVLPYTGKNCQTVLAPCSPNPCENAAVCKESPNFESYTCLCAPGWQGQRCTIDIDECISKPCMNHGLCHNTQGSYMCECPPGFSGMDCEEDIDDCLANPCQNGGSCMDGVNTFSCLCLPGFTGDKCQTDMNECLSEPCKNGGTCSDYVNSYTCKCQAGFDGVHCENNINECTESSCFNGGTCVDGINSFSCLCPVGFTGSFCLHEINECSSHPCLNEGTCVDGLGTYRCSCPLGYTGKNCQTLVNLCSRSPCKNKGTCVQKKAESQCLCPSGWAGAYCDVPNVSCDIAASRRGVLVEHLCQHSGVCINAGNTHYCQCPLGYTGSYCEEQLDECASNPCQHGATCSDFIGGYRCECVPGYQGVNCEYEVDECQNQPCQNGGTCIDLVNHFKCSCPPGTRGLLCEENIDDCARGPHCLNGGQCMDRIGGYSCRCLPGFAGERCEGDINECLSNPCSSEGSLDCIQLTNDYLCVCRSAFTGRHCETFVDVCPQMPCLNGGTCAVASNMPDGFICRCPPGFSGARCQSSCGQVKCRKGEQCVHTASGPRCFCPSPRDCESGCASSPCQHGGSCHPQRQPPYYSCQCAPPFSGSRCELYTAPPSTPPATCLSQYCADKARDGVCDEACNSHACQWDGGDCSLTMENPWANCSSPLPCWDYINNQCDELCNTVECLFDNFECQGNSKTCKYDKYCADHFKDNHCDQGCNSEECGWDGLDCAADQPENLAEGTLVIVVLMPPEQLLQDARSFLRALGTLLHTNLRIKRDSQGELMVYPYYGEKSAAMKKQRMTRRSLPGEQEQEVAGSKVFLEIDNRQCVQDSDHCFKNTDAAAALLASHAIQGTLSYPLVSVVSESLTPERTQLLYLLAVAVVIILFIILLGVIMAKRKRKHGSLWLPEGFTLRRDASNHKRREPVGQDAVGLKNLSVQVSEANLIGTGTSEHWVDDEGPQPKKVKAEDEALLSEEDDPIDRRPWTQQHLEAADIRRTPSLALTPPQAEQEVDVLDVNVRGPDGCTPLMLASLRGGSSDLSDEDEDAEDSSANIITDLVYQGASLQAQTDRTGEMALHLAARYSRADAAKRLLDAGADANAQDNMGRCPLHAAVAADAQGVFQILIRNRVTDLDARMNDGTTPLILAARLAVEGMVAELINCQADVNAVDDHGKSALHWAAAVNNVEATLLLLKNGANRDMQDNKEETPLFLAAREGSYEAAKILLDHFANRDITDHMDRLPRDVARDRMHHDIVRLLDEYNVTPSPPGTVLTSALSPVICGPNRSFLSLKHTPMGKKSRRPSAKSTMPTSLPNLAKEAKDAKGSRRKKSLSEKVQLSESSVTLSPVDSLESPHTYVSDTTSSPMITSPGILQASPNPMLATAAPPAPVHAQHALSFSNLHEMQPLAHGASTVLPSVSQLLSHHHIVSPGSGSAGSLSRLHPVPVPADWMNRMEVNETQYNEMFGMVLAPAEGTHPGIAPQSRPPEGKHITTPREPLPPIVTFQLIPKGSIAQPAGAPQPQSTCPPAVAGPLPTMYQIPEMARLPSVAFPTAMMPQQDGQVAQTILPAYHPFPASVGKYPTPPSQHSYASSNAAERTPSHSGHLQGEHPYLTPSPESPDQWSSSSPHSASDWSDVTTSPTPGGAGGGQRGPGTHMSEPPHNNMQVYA
In experiment [6] the target is Pro-neuregulin-1, membrane-bound isoform (Homo sapiens) (UniProt Q02297). The experiment is described as follows: NRG1 binders on small-molecule microarrays, primary screen, psychiatric disease protein project, biochemical, small-molecule microarray, fluorescence 635/667 (AID 1075).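 Also: score combines 667 nm spot fluorescence with signal to noise.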 The following applies: NRG1 binding, 635 nm fluorescence, higher = more signal.
Sequence of Pro-neuregulin-1, membrane-bound isoform (Homo sapiens) (Q02297 whole entry, looked up, the tested form may be a part, canonical isoform): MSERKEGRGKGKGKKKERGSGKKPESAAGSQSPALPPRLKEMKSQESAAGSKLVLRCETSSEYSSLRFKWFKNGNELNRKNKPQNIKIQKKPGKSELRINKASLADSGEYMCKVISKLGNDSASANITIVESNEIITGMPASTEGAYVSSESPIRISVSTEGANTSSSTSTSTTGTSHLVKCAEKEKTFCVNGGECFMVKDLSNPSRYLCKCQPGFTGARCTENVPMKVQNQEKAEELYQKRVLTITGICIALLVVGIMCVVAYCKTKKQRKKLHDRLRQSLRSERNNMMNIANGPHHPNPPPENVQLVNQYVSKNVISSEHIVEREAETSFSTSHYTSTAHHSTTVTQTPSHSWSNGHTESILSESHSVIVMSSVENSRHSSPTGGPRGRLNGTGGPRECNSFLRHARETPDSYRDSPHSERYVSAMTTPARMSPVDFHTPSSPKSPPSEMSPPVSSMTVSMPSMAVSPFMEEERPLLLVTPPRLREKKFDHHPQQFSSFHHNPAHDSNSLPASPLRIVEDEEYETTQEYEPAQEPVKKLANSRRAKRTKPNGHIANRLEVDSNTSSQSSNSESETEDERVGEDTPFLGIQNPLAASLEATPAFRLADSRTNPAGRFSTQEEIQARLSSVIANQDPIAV
Experiment [7] relates to Neuregulin-1 EGF-like domain. The experiment in a line: binders of neuregulin-1 EGF-like domain, primary screen, biochemical, small-molecule microarray, 635 nm fluorescence (AID 1081).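 Also: binding of the protein to compounds printed on small-molecule microarray slides.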 The following applies: small-molecule microarray binding, higher = more signal.
The nature of experiment [8]: FRG1 promoter luciferase signal modulators, primary screen, FRG1 inhibition for FSHD, cell-based, C2C12 myotubes, firefly/Renilla luciferase, luminescence (AID 1084). The settings on record: higher = more signal, called active from +8 up or from −8 down.
A short description of experiment [9]: binders of probe aFST on microarray, primary screen, stem cell growth factor project, biochemical, small-molecule microarray, fluorescence 635/667 (AID 1086).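 Also: score merges 667 nm fluorescence with signal-to-noise of each printed compound spot.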 The settings on record: higher = more signal.
Experiment [10] in a line: binders of probe aHhip on microarray, primary screen, stem cell growth factor project, biochemical, small-molecule microarray, fluorescence 635/667 (AID 1087).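 Also: score merges spot fluorescence at 667nm with spot signal to noise ratio.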 The following applies: higher = more signal.

On to `COC(=O)c1ccc([C@H](NC(=O)c2ccccc2)[C@]2(C)C[C@H]2C2CCCCC2)cc1`, for which the composite z-score in experiment [1] is 0.735; in experiment [2] it was -0.678; in experiment [3], 0.056; in experiment [4] it was 0.172; in [5] it was 1.22; in experiment [6], 1.18. The composite z-score in experiment [7] was 0.678; in experiment [9] it was 0.86; in experiment [10], 0.245. The z-score in [8] was -1 (inactive).

With `COC(=O)C(CC#Cc1ccc2c(c1)[C@]1(C(=O)N2)[C@H](c2ccc(O)cc2)N2[C@H](c3ccccc3)[C@H](c3ccccc3)OC(=O)[C@H]2[C@@H]1C(=O)N1CCc2cc(OC)c(OC)cc2C1)C(=O)OC`, the composite z-score in experiment [1] was -0.312; in experiment [2] it was 0.475; in experiment [3], -0.0692; in experiment [4], 0.59; in experiment [5], 1.07; in [6], 0.296. Besides, the composite z-score in [7] was 1.27; in experiment [9] it was 0.652; in [10] it was -0.0755. The z-score in [8] was 1.63 (inactive).

With `COCCOC(=O)N1C(=O)[C@@]2(c3cc(C#Cc4ccc(OC)cc4)ccc31)[C@H](C(=O)Nc1nc3ccccc3s1)[C@H]1C(=O)O[C@H](c3ccccc3)[C@H](c3ccccc3)N1[C@@H]2c1ccccc1OCCO`, the composite z-score in [1] is -0.233; in experiment [2], 0.444; in experiment [3], -0.126; in experiment [4], 0.329; in [5], 1.02; in experiment [6], 0.176. Further, the composite z-score was 0.923 in experiment [7], -0.179 in experiment [9] and -0.283 in experiment [10]. For the same compound, the z-score in experiment [8] was 0.349 (inactive).

In the case of `COC(=O)[C@@]1(CCC(=O)OC(C)(C)C)N=C(c2ccc(OCCCO)cc2)O[C@H]1c1ccccc1CN=[N+]=[N-]`, the composite z-score in experiment [1] is 0.0643; in experiment [2], -0.13; in experiment [3], -0.12; in experiment [4] it was -0.191; in [5], -0.066; in [6], 0.118. The composite z-score in experiment [7] is 0.148; in experiment [9] it was -0.04; in experiment [10], 0.21. Besides, the z-score in experiment [8] is -2.14 (inactive).

In the case of `C=CCC(OC(C)=O)[C@@H]1[C@@H](N(Cc2ccc(-c3ccccc3)cc2)C(=O)c2cccc3ccccc23)c2cc(OCCCO)ccc2N1C(=O)c1ccc2ccccc2c1` (stereo not given in full), the composite z-score in [1] is -0.254; in experiment [2] it was -0.0509; in [3], -0.0973; in experiment [4], 0.246; in experiment [5] it was 0.045; in experiment [6], -0.179. The composite z-score is -0.172 in [7], 0.277 in [9] and -0.0672 in [10]. In addition, the z-score in [8] was -0.891 (inactive).

As to `CO[C@H]1O[C@H](CO)[C@@H](OC(=O)Nc2ccc3c(c2)OCO3)[C@@H]2OC(=O)[C@@H](Cc3ccccc3)C/C=C/C[C@H](Cc3ccccc3)C(=O)O[C@@H]12`, the composite z-score in [1] is -0.276; in experiment [2] it was -0.0172; in experiment [3], 0.0631; in experiment [4] it was 0.984; in experiment [5], 1.12; in experiment [6], 0.995. For the same compound, the composite z-score in experiment [7] amounted to 0.976; in experiment [9], 0.508; in [10], 0.0373. In [8], the z-score is -0.277 (inactive).

Consider `COC(=O)[C@@]1(Cc2ccc(F)cc2)[C@H]2c3cc(C(=O)N(C)C)n(CCN4CCOCC4)c3C[C@H]2CN1C(=O)c1ccccc1`, for which the composite z-score is 0.59 in [1]; -0.141 in experiment [2]; 0.0141 in experiment [3]; 0.58 in experiment [4]; 1.63 in experiment [5]; 1.51 in experiment [6]. Besides, the composite z-score in [7] was found to be 0.654; in experiment [9] it was 0.416; in [10], 0.664. In addition, the z-score in experiment [8] was 1.56 (inactive).

Turning to `NC(=O)N1C(=O)C2C(C1=O)C1C=C(CCCO)C2C(c2ccc(CN3CCCC3)cc2)N1Cc1cccc(OC(F)(F)F)c1` (stereo not given), the composite z-score was -0.0367 in [1]; 0.145 in experiment [2]; 0.028 in experiment [3]; 0.173 in [4]; 0.185 in [5]; -0.299 in [6]. The composite z-score is 1.03 in experiment [7], 0.0635 in experiment [9] and -0.0296 in experiment [10]. For the same compound, in experiment [8], the z-score was -0.0987 (inactive).

For the compound `COc1ccc(CCNC(=O)[C@@]2(Sc3ccc(C)cc3)CC(=O)N(C(C)C)[C@@H]2c2ccc(CO)cc2)cc1`, the composite z-score in experiment [1] was 1.09; in experiment [2], 0.53; in experiment [3], -0.129; in experiment [4], -0.0606; in experiment [5], -1.35; in experiment [6], 0.871. Further, the composite z-score in experiment [7] was 0.401; in experiment [9] it was -0.686; in [10], 0.021. Moreover, the z-score in [8] is -0.921 (inactive).

For the compound `CN1C(=O)C2C=CC(C(O)c3ccc(-c4ccccc4)s3)N(Nc3ccccc3)C2C1=O` (stereo not given), the composite z-score in experiment [1] stood at 0.876; in [2], 0.358; in experiment [3] it was 0.0754; in [4], 0.454; in experiment [5], 1.67; in experiment [6] it was 1.43. For the same compound, the figures for the composite z-score in experiment [7], in [9] and in [10] were 1.09, 1.15 and 0.245, respectively. For the same compound, the z-score in [8] was 0.0583 (inactive).

As for `O=C1O[C@H](c2ccccc2)[C@H](c2ccccc2)N2[C@H]1[C@@H](C(=O)N1CCN(c3ncccn3)CC1)[C@]1(C(=O)Nc3ccccc31)[C@H]2c1ccc(O)cc1`, the composite z-score in experiment [1] was 0.258; in experiment [2] it was 0.918; in experiment [3] it was -0.0718; in experiment [4] it was 0.366; in [5], 0.239; in experiment [6], 1.23. The figures for the composite z-score in experiment [7], in experiment [9] and in experiment [10] were 1.28, 0.3 and 0.0972, respectively. For the same compound, the z-score in experiment [8] was 1.07 (inactive).

For the compound `Cc1ccc(F)cc1S(=O)(=O)N[C@@H]1CCN(Cc2ccc3c(c2)OCO3)C1`, the composite z-score in experiment [1] was -0.125; in experiment [2], 0.267; in experiment [3] it was -0.135; in experiment [4] it was -0.0066; in experiment [5], -0.898; in experiment [6] it was -0.474. Also, the composite z-score was -0.276 in experiment [7], -0.264 in experiment [9] and -0.0994 in [10]. Further, in experiment [8], the z-score is -4.06 (inactive).

Take `O=C1C2C=CC(C(O)c3ccc([N+](=O)[O-])cc3)N(Nc3ccccc3)C2C(=O)N1c1ccccc1` (stereo not given): the composite z-score in [1] is -0.228; in experiment [2] it was 0.0467; in experiment [3], 0.0589; in experiment [4], -0.115; in experiment [5] it was 1.4; in [6], 1.07. Moreover, the composite z-score in experiment [7] was 1.25; in [9], 0.564; in experiment [10] it was 0.211. In addition, in experiment [8], the z-score is -0.699 (inactive).

Take `O=C1O[C@@H](c2ccccc2)[C@@H](c2ccccc2)N2[C@@H](c3ccc(O)cc3)[C@]3(C(=O)Nc4ccc(C#CC5=CCCCC5)cc43)[C@@H](C(=O)N3CCCCCCC3)[C@H]12`: the composite z-score in experiment [1] was determined as 2.95; in experiment [2] it was 0.905; in experiment [3], 0.347; in experiment [4], 0.294; in experiment [5] it was 0.861; in experiment [6], 0.705. Further, the composite z-score in [7] worked out at 1.3; in experiment [9] it was 2.44; in experiment [10] it was 0.271. Further, the z-score in experiment [8] is -1.38 (inactive).

As to `COC(=O)[C@@]1(Cc2ccc(OC)cc2)[C@@H]2[C@@H](CC(=O)[C@H]2CC(=O)C(=O)N2CCCC2)CN1C(=O)c1ccccc1`, the composite z-score was 2.42 in experiment [1]; 0.296 in experiment [2]; 0.926 in experiment [3]; 0.884 in [4]; 1.69 in [5]; 1.94 in experiment [6]. In addition, the composite z-score in [7] was found to be 1.24; in experiment [9], 2.67; in experiment [10] it was 2.65. The z-score in [8] was 1.31 (inactive).

Consider `CCCCNC(=O)c1ccc(C#C[Si](C)(C)C)c(OC(C)=O)c1`, for which the composite z-score in experiment [1] is -0.175; in experiment [2], 0.293; in experiment [3] it was -0.0718; in experiment [4], 0.112; in [5], 0.277; in experiment [6], -0.166. Also, the composite z-score was 0.103 in experiment [7], -0.0501 in [9] and -0.0726 in experiment [10]. Moreover, the z-score in experiment [8] was 1.87 (inactive).

Values taken from PubChem BioAssay.
